Laboratory results reported in PubChem BioAssay.
Values without a mark were called inactive. Active and inactive are the calls of the source.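 How the source made its calls, unless noted: active means mean inhibition over 43.08%, the solvent-only control mean plus 3 SD; inactive means the rest.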

Experiments:
[1] = molecular target: Nuclear receptor coactivator 3 (Homo sapiens) (UniProt Q9Y6Q9); test: SRC3 coactivator transcriptional activity inhibitors, confirmation, cell-based, luminescence, quadruplicate (AID 588792); conditions: HEK293 GAL4-SRC3 luciferase reporter, at 3.6 µM, active compounds read high;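 further: 0% = DMSO treated cells and 100% = gossypol at 36 µM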
[2] = test system: transactivating tegument protein VP16 (Human herpesvirus 1), Gal4-VP16 luciferase reporter; test: VP16 transactivation inhibitors, counter-screen for SRC3 inhibitor project, cell-based, luminescence, high throughput (AID 588794; in the data active means inhibition above about 30%); conditions: mammalian cells, VP16-driven luciferase reporter luminescence; at 3.6 µM; active compounds read high
[3] = molecular target: Nuclear receptor coactivator 1 (Homo sapiens) (UniProt Q15788); test: SRC1 coactivator transcriptional activity inhibitors, confirmation, cell-based, luminescence, quadruplicate (AID 588820;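 active means mean inhibition above 46.68%, the untreated control wells mean plus 3 SD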;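 further: 0% = DMSO wells and 100% = gossypol 36 µM treated wells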); conditions: HEK293 GAL4-SRC1 luciferase reporter, at 3.6 µM, active compounds read high
[4] = VP16 transactivation inhibitors, counter-screen for SRC1 inhibitor project, cell-based, luminescence, high throughput (AID 588824; in the data active means inhibition above about 25%); conditions: cell-based VP16 transactivation luciferase luminescence; at 3.6 µM; active compounds read high
[5] = StAR promoter reporter inhibitors, counter-screen for LRH-1 inverse agonist project, cell-based, luminescence, high throughput (AID 651611; in the data active means inhibition above about 28%); conditions: StAR promoter luciferase reporter counterscreen, at 3.6 µM, active compounds read high
[6] = molecular target: Nuclear receptor subfamily 5 group A member 2 (Homo sapiens) (UniProt O00482); test: LRH-1 (NR5A2) inverse agonists, retest, confirmation, cell-based, luminescence (AID 651613; in the data active means inhibition above about 42%;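 further: HEK293T cells co-transfected with LRH-1 and StAR promoter luciferase reporter; 0% = vehicle wells and 100% = parental cells lacking receptor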); conditions: cell-based LRH-1 luciferase reporter, inverse agonism; at 3.6 µM; active compounds read high
[7] = molecular target: Steroidogenic factor 1 (Homo sapiens) (UniProt Q13285); test: SF1 (NR5A1) inverse agonists, counter-screen for LRH-1 inverse agonist project, cell-based, luminescence, high throughput (AID 651614; in the data active means inhibition above about 44%;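 further: cells cotransfected with StAR promoter reporter and SF1 expression vector; 0% = vehicle on cells with receptor and 100% = vehicle on cells lacking receptor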); conditions: cell-based SF1 luciferase reporter, at 3.6 µM, active compounds read high
[8] = VP16 transactivation reporter inhibitors, counter-screen for LRH-1 inverse agonist project, cell-based, luminescence, high throughput (AID 651615; in the data active means inhibition above about 33%); conditions: Gal4-VP16 luciferase reporter cells, at 3.6 µM, active compounds read high

Chain of Nuclear receptor subfamily 5 group A member 2 (Homo sapiens) (O00482 whole entry, looked up): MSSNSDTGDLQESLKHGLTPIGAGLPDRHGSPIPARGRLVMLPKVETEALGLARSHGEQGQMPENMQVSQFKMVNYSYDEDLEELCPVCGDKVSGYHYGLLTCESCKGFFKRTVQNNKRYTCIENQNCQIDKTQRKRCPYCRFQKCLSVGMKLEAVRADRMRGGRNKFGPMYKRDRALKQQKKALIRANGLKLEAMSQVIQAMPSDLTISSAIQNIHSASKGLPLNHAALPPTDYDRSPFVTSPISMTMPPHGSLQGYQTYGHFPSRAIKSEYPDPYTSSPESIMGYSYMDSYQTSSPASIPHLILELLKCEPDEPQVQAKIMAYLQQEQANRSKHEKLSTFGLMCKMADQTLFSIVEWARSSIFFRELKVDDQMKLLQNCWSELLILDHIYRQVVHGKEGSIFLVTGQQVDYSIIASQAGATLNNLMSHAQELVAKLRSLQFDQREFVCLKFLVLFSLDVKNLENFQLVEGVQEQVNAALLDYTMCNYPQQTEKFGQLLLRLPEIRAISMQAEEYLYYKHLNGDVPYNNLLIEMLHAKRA
Chain of Nuclear receptor coactivator 3 (Homo sapiens) (Q9Y6Q9 whole entry, looked up, the tested form may be a part): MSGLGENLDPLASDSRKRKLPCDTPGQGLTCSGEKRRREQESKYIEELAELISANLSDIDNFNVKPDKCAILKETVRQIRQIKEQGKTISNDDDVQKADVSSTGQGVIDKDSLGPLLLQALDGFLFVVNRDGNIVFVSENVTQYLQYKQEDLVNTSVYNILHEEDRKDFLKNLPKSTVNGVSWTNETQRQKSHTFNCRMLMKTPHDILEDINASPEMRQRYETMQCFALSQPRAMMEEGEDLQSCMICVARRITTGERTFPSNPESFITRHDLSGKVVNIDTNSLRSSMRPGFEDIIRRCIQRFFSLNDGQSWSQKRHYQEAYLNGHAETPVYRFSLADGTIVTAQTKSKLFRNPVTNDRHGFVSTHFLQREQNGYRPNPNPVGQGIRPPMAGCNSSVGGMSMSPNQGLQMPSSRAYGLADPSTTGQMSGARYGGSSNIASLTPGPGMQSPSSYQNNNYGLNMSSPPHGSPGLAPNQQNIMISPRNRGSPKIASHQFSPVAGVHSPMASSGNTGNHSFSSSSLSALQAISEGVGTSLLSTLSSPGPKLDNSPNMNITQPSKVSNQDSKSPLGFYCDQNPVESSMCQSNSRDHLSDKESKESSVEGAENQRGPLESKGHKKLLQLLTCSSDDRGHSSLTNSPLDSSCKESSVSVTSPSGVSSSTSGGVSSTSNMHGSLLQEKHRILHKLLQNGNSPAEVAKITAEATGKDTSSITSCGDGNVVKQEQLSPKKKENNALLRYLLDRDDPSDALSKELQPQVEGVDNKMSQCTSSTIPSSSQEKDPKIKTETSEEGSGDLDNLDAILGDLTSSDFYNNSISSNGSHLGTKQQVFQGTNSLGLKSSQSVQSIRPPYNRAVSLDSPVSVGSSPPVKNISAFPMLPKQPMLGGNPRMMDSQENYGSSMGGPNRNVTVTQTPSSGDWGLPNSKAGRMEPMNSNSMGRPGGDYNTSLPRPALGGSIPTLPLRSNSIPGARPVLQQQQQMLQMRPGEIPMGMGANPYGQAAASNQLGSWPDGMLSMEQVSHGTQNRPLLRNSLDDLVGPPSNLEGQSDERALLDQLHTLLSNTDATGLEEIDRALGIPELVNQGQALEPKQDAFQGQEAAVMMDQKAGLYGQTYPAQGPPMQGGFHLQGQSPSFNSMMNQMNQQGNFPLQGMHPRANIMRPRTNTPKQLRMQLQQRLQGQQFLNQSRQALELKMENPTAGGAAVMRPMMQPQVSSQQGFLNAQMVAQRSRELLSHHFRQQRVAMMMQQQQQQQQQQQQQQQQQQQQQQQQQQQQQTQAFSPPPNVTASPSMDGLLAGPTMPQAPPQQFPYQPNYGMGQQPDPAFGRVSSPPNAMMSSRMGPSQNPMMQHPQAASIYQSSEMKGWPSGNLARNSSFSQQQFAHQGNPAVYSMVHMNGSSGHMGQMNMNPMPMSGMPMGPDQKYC
Chain of Steroidogenic factor 1 (Homo sapiens) (Q13285 whole entry, looked up, the tested form may be a part): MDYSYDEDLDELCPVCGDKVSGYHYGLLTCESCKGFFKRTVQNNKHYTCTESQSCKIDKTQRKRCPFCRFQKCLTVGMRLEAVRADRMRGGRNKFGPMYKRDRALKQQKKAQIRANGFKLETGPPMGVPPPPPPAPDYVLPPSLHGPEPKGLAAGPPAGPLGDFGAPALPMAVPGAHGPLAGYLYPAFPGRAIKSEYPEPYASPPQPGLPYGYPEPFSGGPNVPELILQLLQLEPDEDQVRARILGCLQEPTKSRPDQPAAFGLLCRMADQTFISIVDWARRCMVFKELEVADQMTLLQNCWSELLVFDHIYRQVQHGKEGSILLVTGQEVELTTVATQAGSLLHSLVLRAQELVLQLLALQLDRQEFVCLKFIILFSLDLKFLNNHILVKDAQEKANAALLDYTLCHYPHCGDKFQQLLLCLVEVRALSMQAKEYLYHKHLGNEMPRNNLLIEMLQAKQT
Chain of Nuclear receptor coactivator 1 (Homo sapiens) (Q15788 whole entry, looked up, the tested form may be a part): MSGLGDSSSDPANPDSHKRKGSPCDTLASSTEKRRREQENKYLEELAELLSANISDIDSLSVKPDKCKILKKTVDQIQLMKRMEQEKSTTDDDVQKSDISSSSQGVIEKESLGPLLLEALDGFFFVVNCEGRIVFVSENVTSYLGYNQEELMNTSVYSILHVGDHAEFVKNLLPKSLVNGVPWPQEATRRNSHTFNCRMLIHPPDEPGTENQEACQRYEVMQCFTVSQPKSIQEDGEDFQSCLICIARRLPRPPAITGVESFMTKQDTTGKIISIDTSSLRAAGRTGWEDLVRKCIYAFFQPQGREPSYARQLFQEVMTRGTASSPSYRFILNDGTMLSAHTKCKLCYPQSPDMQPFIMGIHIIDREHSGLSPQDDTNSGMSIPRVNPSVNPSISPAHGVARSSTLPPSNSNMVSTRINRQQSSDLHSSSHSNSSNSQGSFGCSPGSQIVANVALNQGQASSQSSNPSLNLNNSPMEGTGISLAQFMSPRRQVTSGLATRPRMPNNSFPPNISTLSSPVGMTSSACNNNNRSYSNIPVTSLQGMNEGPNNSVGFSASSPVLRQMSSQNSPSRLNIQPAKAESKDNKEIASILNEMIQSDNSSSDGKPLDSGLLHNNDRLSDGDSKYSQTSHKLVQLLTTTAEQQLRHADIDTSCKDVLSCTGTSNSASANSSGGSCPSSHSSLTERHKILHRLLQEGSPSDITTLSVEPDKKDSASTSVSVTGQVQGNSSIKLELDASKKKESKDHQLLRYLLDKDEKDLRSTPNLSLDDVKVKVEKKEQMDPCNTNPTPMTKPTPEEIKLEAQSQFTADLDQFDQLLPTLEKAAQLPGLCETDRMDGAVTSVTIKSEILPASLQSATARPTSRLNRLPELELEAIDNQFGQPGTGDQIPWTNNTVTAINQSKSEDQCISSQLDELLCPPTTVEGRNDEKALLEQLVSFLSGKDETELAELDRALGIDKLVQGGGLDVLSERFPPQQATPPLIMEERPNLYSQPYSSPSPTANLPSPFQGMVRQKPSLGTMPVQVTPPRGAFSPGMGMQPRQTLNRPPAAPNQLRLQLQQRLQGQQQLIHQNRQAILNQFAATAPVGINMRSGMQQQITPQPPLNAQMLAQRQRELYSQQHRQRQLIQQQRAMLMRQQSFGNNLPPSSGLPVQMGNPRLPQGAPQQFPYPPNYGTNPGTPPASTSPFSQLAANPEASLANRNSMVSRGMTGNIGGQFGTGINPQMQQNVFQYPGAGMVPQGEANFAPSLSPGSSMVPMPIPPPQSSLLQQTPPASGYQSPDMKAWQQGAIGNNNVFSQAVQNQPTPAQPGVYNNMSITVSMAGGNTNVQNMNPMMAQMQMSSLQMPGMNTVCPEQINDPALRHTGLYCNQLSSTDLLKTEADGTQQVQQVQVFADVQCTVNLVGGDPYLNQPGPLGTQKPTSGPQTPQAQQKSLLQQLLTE

SMILES | inhibition [1] | inhibition [2] | inhibition [3] | inhibition [4] | inhibition [5] | inhibition [6] | inhibition [7] | inhibition [8]
COc1ccc(Cn2c(-c3ccc(C)cc3)c[n+]3ccccc23)cc1 | 35.9% | 52.1% (active) | 19.8% | 54.5% (active) | 50.2% (active) | 96.1% (active) | 79.5% (active) | 74% (active)
N=c1c2c(n(Cc3ccc(Br)cc3)c3c1CCC3)CCCC2 | 51.3% (active) | 67.7% (active) | 45.7% | 70.5% (active) | 60.2% (active) | 111% (active) | 86.3% (active) | 89.9% (active)
O=C(NC(Nc1nc2ccc([N+](=O)[O-])cc2s1)(C(F)(F)F)C(F)(F)F)c1ccccc1Cl | 65.5% (active) | 86.2% (active) | 27.1% | 86% (active) | 82.2% (active) | 103% (active) | 93.4% (active) | 89.8% (active)
CCc1ccc(-n2cc(-c3ccc(F)cc3)[n+]3c2SCCC3)cc1 | 17.1% | 32.1% (active) | 19.1% | 35.4% (active) | 18.4% | 67.7% (active) | 60.9% (active) | 48.4% (active)
NC(=S)NN=Cc1cc(-c2cccc(N)c2)ccn1 | 77.3% (active) | 53% (active) | 64.1% (active) | 52.2% (active) | 75.3% (active) | 93.6% (active) | 88% (active) | 72.4% (active)
CCOC(=O)C(C(C)=O)c1c(Br)c(O)c(O)c2c(C(=O)c3ccc(C)cc3)coc12 (stereo unspecified) | 57.6% (active) | 12.5% | 12.7% | 31.2% (active) | 60.4% (active) | 94.8% (active) | 83.7% (active) | 81.6% (active)
CCc1ccc(/C=C/c2c[nH]c3ccccc23)[n+](CC)c1 | 29.8% | 43.6% (active) | 24.4% | 58% (active) | 39.4% (active) | 87.6% (active) | 74% (active) | 75.8% (active)
COc1ccc(-c2c[n+]3c(n2-c2ccc(C)cc2)CCCCC3)cc1 | 36.5% | 60.1% (active) | 32.6% | 60.2% (active) | 53% (active) | 105% (active) | 82% (active) | 73.7% (active)
Cc1ccc(O)c(N=Nc2nccs2)c1 | 65.3% (active) | 57% (active) | 36% | 55.5% (active) | 79.3% (active) | 97.6% (active) | 78.5% (active) | 62.3% (active)
COc1ccc(-c2noc(CCCC(=O)O)n2)cc1 | 44.7% (active) | 36.1% (active) | 30.7% | 26% (active) | 39% (active) | 47.8% (active) | 40.1% | 30.7%
Cc1ccc2[nH]c3c(c2c1)CCCC3NC(=O)CCl (stereo unspecified) | 87.4% (active) | 84.2% (active) | 44.3% | 82.4% (active) | 92% (active) | 106% (active) | 96.3% (active) | 92.3% (active)
Cc1c(P(=S)(c2ccccc2)c2ccccc2)[n+]2ccccc2n1C/C=C/c1ccccc1 | 20.6% | 36.9% (active) | 26% | 54.4% (active) | 44.7% (active) | 90.6% (active) | 51.4% (active) | 60.5% (active)
CCCCCCCCCCn1c2c(c(=N)c3c1CCC3)CCC2 | 85.2% (active) | 89.5% (active) | 57.1% (active) | 89.7% (active) | 82.1% (active) | 108% (active) | 94.5% (active) | 95.2% (active)
C(=NNc1ccc2ccccc2n1)c1ccccn1 | 60.6% (active) | -12% | -75.3% | -33.3% | 65.4% (active) | 51% (active) | 59.2% (active) | -44.1%
CCCOC(c1ccccc1)(c1ccc(C(F)(F)F)cc1)C(Oc1nc(C)cc(C)n1)C(=O)O (stereo unspecified) | 51.2% (active) | 67% (active) | 51.6% (active) | 68.1% (active) | 75.5% (active) | 96.3% (active) | 90.2% (active) | 75.5% (active)
CCN1/C(=C/c2ccc3cc(C)ccc3[n+]2CC)Sc2ccccc21 | 57% (active) | 78.5% (active) | 45% | 80.2% (active) | 72.2% (active) | 105% (active) | 92.3% (active) | 82.7% (active)
Cc1cc([N+](=O)[O-])nn1Cc1ccc(C(=O)N/N=C/c2ccc(O)cc2O)cc1 | 54.5% (active) | 63.4% (active) | 48.5% (active) | 66.9% (active) | 80.8% (active) | 97% (active) | 88.1% (active) | 87.9% (active)
